Assay outcomes: PubChem, several laboratories
MEX-5 binding: MEX-5 zinc finger RNA-binding disruptors – biochemical, C. elegans, fluorescence polarization, MLPCN library, primary screen; Zinc finger protein mex-5 (Caenorhabditis elegans), Q9XUB2; MEX-5/FITC-TCR2 RNA binding; active compounds read low; activity score (negative = inhibition of binding), % at 10 µM; actives 0.38% (n = 300,000); AID 1832, 2009;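 active = inhibition past about -25% in most replicates, and total fluorescence under double the plate's negative control median, limit read from the data; inconclusive = replicates evenly split on the limit, or fluorescence at least double controls; inactive = too little inhibition in most replicates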;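 note: 0% = DMSO and -100% = 5 µM competing unlabeled TCR2 RNA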
MLLE-PAM2 inh: inhibitors of PABP1 MLLE–PAM2 peptide binding, primary screen, biochemical, fluorescence polarization, FITC-PAM2, GST-MLLE; Polyadenylate-binding protein 1 (Homo sapiens), P11940; inhibition, % at 20 µM; actives 0.36% (n = 360,000); in the data active = inhibition above about 35%, passing the limit was not always enough;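 note: plate controls were DMSO wells with GST-MLLE for no effect and wells lacking GST-MLLE protein for full effect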
Target sequence (P11940 whole entry, looked up): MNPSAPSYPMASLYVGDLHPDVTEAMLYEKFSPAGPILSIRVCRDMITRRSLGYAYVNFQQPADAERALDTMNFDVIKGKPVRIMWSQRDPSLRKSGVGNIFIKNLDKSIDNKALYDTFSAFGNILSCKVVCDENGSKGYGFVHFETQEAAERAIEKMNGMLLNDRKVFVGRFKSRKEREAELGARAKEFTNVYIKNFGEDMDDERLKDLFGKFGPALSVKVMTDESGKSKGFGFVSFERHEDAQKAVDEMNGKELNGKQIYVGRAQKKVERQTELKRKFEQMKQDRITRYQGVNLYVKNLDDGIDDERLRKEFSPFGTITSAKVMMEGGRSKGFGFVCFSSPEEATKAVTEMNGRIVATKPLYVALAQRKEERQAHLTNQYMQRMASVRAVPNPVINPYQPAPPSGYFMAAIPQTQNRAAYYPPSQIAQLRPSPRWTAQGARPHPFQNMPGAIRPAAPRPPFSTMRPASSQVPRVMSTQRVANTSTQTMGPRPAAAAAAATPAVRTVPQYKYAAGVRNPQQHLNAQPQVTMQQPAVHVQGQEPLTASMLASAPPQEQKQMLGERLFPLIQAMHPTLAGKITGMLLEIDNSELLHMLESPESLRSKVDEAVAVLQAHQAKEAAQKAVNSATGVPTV
eIF4H inh: human eIF4H binding inhibitors, primary screen, translation initiation inhibitor project, biochemical, uHTS, fluorescence polarization | Eukaryotic translation initiation factor 4H (Homo sapiens), Q15056 | actives 0.94% (n = 290,000) | eIF4H fluorescence polarization binding assay | AID 2012, 2009 | inhibition, % at 35 µM;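 note: calls also rest on retests at 20 µM and on dose response follow-up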
EBV gp42 inh: Epstein-Barr virus gp42 inhibitors, primary screen, biochemical, uHTS, fluorescence polarization. Glycoprotein 42 (Epstein-Barr virus (strain AG876)), Q1HVG2. inhibition, % (tested at 21.74 µM). AID 1085, 2008. actives 0.42% (n = 220,000). Fluorescence polarization binding assay, mP read-out; in the data active = inhibition above about 50%
PABP polyA inh: PABP poly(A) RNA binding inhibitors, primary screen, biochemical, fluorescence polarization, uHTS. calls only at 35 µM. Polyadenylate-binding protein 1 (Homo sapiens), P11940. actives 1% (n = 290,000);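 note: calls also rest on retests at 20 µM and on dose response follow-up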
* = called active by the depositor; i = inactive; ? = inconclusive; . = not tested or not shown; + = active, no number. Compounds with a hit are over-represented: about 1.8% of the library has one in this group of screens. Unless noted, the rule behind the calls is not given here.

SMILES	MEX-5 binding	MLLE-PAM2 inh	eIF4H inh	EBV gp42 inh	PABP polyA inh
O=C(/C=C/[C@H]1O[C@@H](n2ccc(=O)[nH]c2=O)[C@H](O)[C@@H]1O)NCCN1CCOCC1	.	6	.	.	.
CN1CCN(S(=O)(=O)c2ccc(NC(=S)NC(=O)C(C)(C)C)cc2)CC1	-1	40*	-3	-2	i
CCCCC(=O)Nc1ccc(NC(=S)NC(=O)CC(C)C)cc1OC	-1	16	+	0	+
CCCN1C(=O)/C(=C/C=C2\N(CC)c3ccccc3C2(C)C)SC1=S	3	i	?	127*	?
C=CC[n+]1c(-c2ccc(C)cc2)csc1Nc1ccc(NC(C)=O)cc1	0	-12	-9	-2	i
COc1cc(-c2nc(S(=O)(=O)c3ccc(C)cc3)c(N3CCOCC3)o2)cc(OC)c1OC	0	40*	-4	-16	i
O=C(N/N=C/c1ccc[nH]1)c1cc2ccccc2cc1O	2	-15	76*	.	i
COc1ccc(NC(=O)c2ccc(COCC(F)(F)C(F)F)cc2)cc1	0	-1	+	-5	+
O=[N+]([O-])c1cccc(C(=Nc2cccc(Cl)c2)NO)c1	2	3	70*	5	+
COc1cc(-c2cc(C(=O)Nc3c(Cl)cc(Cl)cc3Cl)c3ccccc3n2)cc(OC)c1OC	0	1	1	-9	i
COCCOC(=O)C1=C(C)NC(=O)NC1c1c(Cl)nc2c(C)cccn2c1=O (stereo not drawn)	-3	.	25	9	i
CCN(CC)c1ccc2nc3ccc(N)cc3[n+](-c3ccccc3)c2c1	.	77	.	.	.
Cn1nnnc1SCC(=O)Nc1ccccc1N1CCCCC1	1	-14	-5	140*	i
CC1(C)CC(=O)C2=C(C1)N(Cc1ccco1)C(=O)C2(NC(=O)c1cccnc1)C(F)(F)F (stereo not drawn)	2	12	-10	-13	i
Cc1ccc(NC(=O)CSc2nnc3c(n2)[nH]c2ccccc23)cc1	-1	-9	-1	.	i
Cc1ccc(CN2C(=O)N/C(=C\c3ccc(-c4ccc(C(=O)O)cc4C)o3)C2=O)cc1	.	3	87*	-2	+
CC1(O)C(=O)C=C2C=C(C3CC3)OC=C2C1=O (stereo not drawn)	-60*	.	.	.	.
CC1ON=C(c2ccccn2)N(Cc2ccc3c(c2)OCO3)C1=O (stereo not drawn)	.	8	.	.	.
Cc1cccc(OCC(O)Cn2ccnc2C)c1 (stereo not drawn)	-1	16	-9	.	i
CC(C)(O)CCCC(C)(O)c1ccc(C(=O)O)cc1O (stereo not drawn)	-13	14	84*	-2	i
O=C1CC(c2ccco2)CC2=C1C=Nc1ccccc1N2 (stereo not drawn)	0	-11	14	11	i
Nc1cc(N)cc(C(=O)c2ccccc2)c1	.	8	.	.	.
COCCCn1c(=NC(=O)c2ccc3c(c2)OCO3)c(C#N)cc2c(=O)n3cccc(C)c3nc21	.	.	9	.	i
O=C(NCCC1=CCCCC1)c1[nH]c(C(F)(F)F)nc1-c1ccccc1	.	2	.	.	.
OC1(c2ccc(Cl)cc2)CN(c2ccccc2)C2=[N+]1CCS2 (stereo not drawn)	1	37	-10	8	i
SMILES	MEX-5 binding	MLLE-PAM2 inh	eIF4H inh	EBV gp42 inh	PABP polyA inh
O=C(NCc1ccccc1)c1cc(C2CCCN(C(=O)C3CCCCC3)C2)on1 (stereo not drawn)	.	-11	.	.	.
CCCCCOc1ccc(/C=c2\sc3nc(=O)c(-c4ccccc4)nn3c2=O)cc1OC	-31*	11	16	-5	i
COc1ccc(NC(=O)/C(C#N)=C\c2ccc(-c3cc(C(=O)O)ccc3C)o2)cc1	-2	18	79*	.	+
O=C1C=C(c2ccccc2)C[C@@H](c2ccc(Cl)cc2)C1	.	2	.	.	.
CSc1sc(C)cc1C1C(C#N)=C(N)N(c2cccnc2)C2=C1C(=O)CC(C)(C)C2 (stereo not drawn)	1	-2	-7	3	i
CC1=NN(c2ccccc2)C(=O)C1C(=S)SC1CC(=O)NC1=O (stereo not drawn)	.	49*	.	.	.
Cc1ccc(/C=C2\Sc3ccccc3C2=O)s1	-2	-47	-1	94*	i
O=[N+]([O-])c1ccc(OS(=O)(=O)Cc2ccccc2)cc1	1	7	2.5*	-5	+
